Holding throughout (type): functional
Test [1] has as its target Solute carrier family 2, facilitated glucose transporter member 1 (Homo sapiens) (UniProt P11166). The test can be described thus: ST_JUDE_LEISH: Cytotoxicity at 2uM final concentration against transgenic Leishmania Mexicana promastigotes LmGLUT1 that are glucose transport deficient and complemented with the human glucose transporter GLUT1. Activity is measured by DNA content using SYBR green in vitro.

Test [2] addresses Hexose transporter 1 (Plasmodium falciparum) (UniProt O97467). The test can be described thus: ST_JUDE_LEISH: Cytotoxicity at 2uM final concentration against transgenic Leishmania Mexicana promastigotes LmPfHT that are glucose transport deficient and complemented with the Plasmodium falciparum hexose transporter. Activity is measured by DNA content using SYBR green in vitro.
The target of test [3] is Glucose transporter (Leishmania mexicana) (UniProt O61059). In words: ST_JUDE_LEISH: Cytotoxicity at 2uM final concentration against transgenic Leishmania Mexicana promastigotes LmGT2 that are glucose transport deficient and complemented with the L. Mexicana glucose transporter 2. Activity is measured by DNA content using SYBR green in vitro.

Experimental findings from ChEMBL document CHEMBL3433997, “St. Jude Leishmania screening dataset” (2016) are described below.

The structures appear in SMILES notation.

Chain of Solute carrier family 2, facilitated glucose transporter member 1 (Homo sapiens) (P11166 whole entry): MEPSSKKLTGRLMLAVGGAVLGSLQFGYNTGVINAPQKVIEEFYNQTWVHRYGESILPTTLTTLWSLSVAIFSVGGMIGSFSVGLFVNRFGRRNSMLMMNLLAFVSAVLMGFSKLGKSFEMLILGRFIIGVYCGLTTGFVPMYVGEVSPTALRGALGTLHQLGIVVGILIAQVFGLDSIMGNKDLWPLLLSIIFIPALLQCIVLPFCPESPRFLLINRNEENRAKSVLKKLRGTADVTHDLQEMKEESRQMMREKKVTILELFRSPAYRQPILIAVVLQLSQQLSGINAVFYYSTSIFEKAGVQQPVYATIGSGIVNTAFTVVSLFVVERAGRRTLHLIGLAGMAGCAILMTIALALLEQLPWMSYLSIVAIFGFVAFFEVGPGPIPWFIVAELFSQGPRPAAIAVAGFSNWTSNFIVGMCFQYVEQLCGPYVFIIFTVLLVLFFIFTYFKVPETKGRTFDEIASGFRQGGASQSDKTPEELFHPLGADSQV

Usually inhibition stands for the drop in the measured response relative to a control, in per cent. For `Cc1ccc(C(=O)Nc2ccc(-c3nc4ccccc4[nH]3)cc2)cc1S(=O)(=O)N1CCOCC1`, the inhibition worked out at 2.29% in test [1], 1.71% in test [2] and 0.77% in test [3].
With `O=C(NCc1ccco1)c1ccc(CN2CCN(C(c3ccccc3)c3ccccc3)CC2)cc1`, the inhibition in test [1] was determined as 7.85%; in test [2] it was 6.41%; in test [3], 4.79%.
Turning to `Nc1ncc(-c2ccc(S(=O)(=O)Nc3ccc(C(=O)N[C@@H](CCC(=O)O)C(=O)O)cc3)cc2)c(=O)[nH]1`, the inhibition came out at 4.56% in test [1], 4.19% in test [2] and 4.44% in test [3].
In the case of `CC(O)C1CCCCN1C(=O)c1ccc(-c2ccc(-c3nc4cc(F)ccc4[nH]3)cc2)cc1` (stereo unspecified), the inhibition in test [1] was 3.95%; in test [2], 3.23%; in test [3] it was 3.6%.
Consider `Cc1ccc(O)c(C(=O)c2cnc3c(c2)c(-c2ccc(F)cc2)c(C#N)c(=O)n3C)c1`, for which the inhibition in test [1] turned out to be 8.51%; in test [2], 4.73%; in test [3] it was 1.51%.
For `CCCCC(CCCC)CN1C(=O)C(c2ccccc2)(c2ccccc2)N=C1N` the same measures were 1.9%, 1.66% and 0.77%.
For the compound `Oc1ccc(CC2CCCN(c3nc(NCCCOc4ccccc4-c4ccccc4)nc(N4CCNCC4)n3)C2)cc1` (stereo unspecified), the inhibition in test [1] is -0.74%; in test [2] it was -1.72%; in test [3], -1.02%.
As to `N#Cc1ccc(-c2ccc(C(=O)NCCCCN3CCC(c4ccc5c(c4OCC(N)=O)CCCC5)CC3)cc2)cc1`, the inhibition in test [1] came to 1.23%; in test [2] it was 0.2%; in test [3] it was 1.1%.
For `CON(C)C(=O)[C@@H](CCCCNC(=O)OCc1ccccc1)NC(=O)OC(C)(C)C` the same measures were -0.81%, -1.84% and -1.83%.
For `CC(=O)Nc1cc(C(=O)Nc2cccc(-c3cccc(-c4nc5cc(C(F)(F)F)ccc5[nH]4)c3)c2)ccc1C`, in that order: 7.57%, 6.52% and 1.84%.
For `COc1ccc(-n2cc(CNCCCn3ccnc3)c(-c3cccc(F)c3)n2)cc1` the same measures were 1.74%, 2.48% and -5.03%.
As to `OC(CNc1ccnc(Nc2cccc(OCCCN3CCOCC3)c2)n1)c1ccccc1` (stereo unspecified), the results for the inhibition in test [1], in test [2] and in test [3] were 0.76%, 0.43% and -0.96%, respectively.
Take `CCCS(=O)(=O)N1CCC(CO)(Cc2ccccc2C(F)(F)F)CC1`: the values for the inhibition in test [1], in test [2] and in test [3] were 2.81%, 3.09% and 2.87%, respectively.
For `N=C(N)c1ccc(C=Cc2ccc(C(=N)N)cc2O)cc1`, the inhibition in test [1] was -0.26%; in test [2], -0.04%; in test [3], -0.9%.
As to `O=C(Nc1cccc(F)c1)NC1CCN(c2ccnc3cc(Cl)ccc23)CC1`, the inhibition in test [1] came to 2.51%; in test [2] it was 1.28%; in test [3] it was 1.75%.
`CNC(=O)c1ccc(/C=C/C(=O)N2CCc3ccc(-c4ccccc4)cc3C2c2cccc(C(F)(F)F)c2)cc1` (stereo unspecified): the inhibition was 2.29% in test [1], -0.01% in test [2] and 0.99% in test [3].
For `Cc1[nH]c(CNCCCNc2cc(=O)c3ccccc3[nH]2)c(Br)c1Br`, in that order: 0.62%, 1.85% and -0.49%.
For `CO[C@H](C)[C@H](NC(=O)[C@H](CC(C)C)[C@H](CCC(F)(F)F)N(O)C=O)C(=O)Nc1nccs1`, the inhibition in test [1] came out at 4.95%; in test [2], 4.95%; in test [3] it was 3.68%.
Turning to `CCCCOC(=O)C1=C(C)NC2=C(C(=O)CCC2)C1c1ccc(OC)c(Br)c1` (stereo unspecified), the inhibition in test [1] was 0.77%; in test [2], -0.81%; in test [3] it was -1.96%.
Take `Cc1cccc2nc(-c3ccc(-c4cccc(NC(=O)Nc5ccc6c(c5)OCO6)c4)cc3)[nH]c12`: the inhibition in test [1] came to 2.61%; in test [2], 4.13%; in test [3], 3.3%.
For `CCCCc1ccccc1NS(=O)(=O)c1ccc(OC)c(N2CCNCC2)c1`, the inhibition in test [1] is -0.96%; in test [2], -3.65%; in test [3], -2.27%.
Consider `CN1CCN(c2nc(NCCNc3ccc([N+](=O)[O-])cc3)c3ccccc3n2)CC1`, for which the inhibition in test [1] was found to be 0.92%; in test [2], 0.91%; in test [3], 0.54%.
As to `COc1ccc2nccc(N3CCC(NCCNCc4ccc5c(n4)NC(=O)CS5)C3)c2n1` (stereo unspecified), the inhibition in test [1] was found to be 3.26%; in test [2], 4.23%; in test [3], 4.55%.
With `COc1ccc(-c2ccc(NC(=O)c3ccc(C#N)cc3)cc2)cc1CN1CCN(C)CC1`, the inhibition in test [1] amounted to 4.24%; in test [2], 1.9%; in test [3], 2.76%.
As for `CN(C)CCNC(=O)[C@H](CC1CCCCC1)NC(=O)c1ccc(O)c(-c2ccc(Cl)c(Cl)c2)c1`, the inhibition was determined as 4% in test [1], 2.85% in test [2] and 1.78% in test [3].
On to `COCCNCc1nc(-c2ccc3c(Nc4ccc(F)c(O)c4)ccnc3c2)cs1`, for which the inhibition came to 2.38% in test [1], 1.29% in test [2] and 0.42% in test [3].
For `c1ccc2c(NCCc3c[nH]cn3)c3ccccc3nc2c1`, in that order: 0.58%, 4.05% and 2.23%.
On to `CCc1ccc(S(=O)(=O)Nc2ccc(CCN(C)C3CCN(C)CC3)cc2)cc1`, for which the inhibition in test [1] stood at 3.75%; in test [2], 3.41%; in test [3], 2.27%.
Turning to `Cc1ccc(C(=O)Nc2ccc(C)c(OC3CCN(CCC(C)C)C3)c2)cc1` (stereo unspecified), the inhibition in test [1] came to 8.1%; in test [2], 8.98%; in test [3] it was 5.85%.
For `COc1cccc(OCC2CCCN(CCCCNC(=O)c3ccc(NC(=O)c4ccc(Cl)cc4)cc3)C2)c1` (stereo unspecified) the same measures were -2.42%, 1.68% and -1.92%.
For `CC1CN(c2ccc3[nH]cc(Sc4ccc(-c5cccs5)cc4)c3c2)CC(C)N1` (stereo unspecified) the same measures were -0.79%, -1.78% and -1.36%.
As for `CC(C)Oc1ccccc1-c1csc(C(=O)NCC2CCN(Cc3ccc(C(C)(C)C)cc3)C2)c1` (stereo unspecified), the inhibition in test [1] was 0.7%; in test [2], 1.62%; in test [3], -2.96%.
As to `Cc1sc2ccc(Cl)cc2c1S(=O)(=O)Nc1ccc2nccc(N3CC(C)NC(C)C3)c2c1` (stereo unspecified), the inhibition was determined as 3.66% in test [1], 4.16% in test [2] and 6.32% in test [3].
Regarding `O=C(CCCCCNC(=O)c1ccc(O)c(-c2ccc(Cl)c(Cl)c2)c1)NC1CCCCCC1`, the inhibition in test [1] was found to be 4.53%; in test [2] it was 3.51%; in test [3], 4.8%.
As to `COc1c(C2CCN(CCCCNC(=O)c3cc(-c4ccc(Cl)cc4)oc3C)CC2)ccc2c1CCCC2`, the inhibition worked out at 9.04% in test [1], 9.78% in test [2] and 5.26% in test [3].
Turning to `COc1cccc(-c2ccc(NC(=O)C3CCCN(Cc4cccc(OC)c4O)C3)cc2)c1` (stereo unspecified), the inhibition in test [1] was 3.21%; in test [2], 2.29%; in test [3] it was -0.64%.
For `CCOc1ccc(C=CC(=O)Nc2ccc3nc(N4CCN(C)CC4)cc(C)c3c2)cc1OC`, the inhibition in test [1] is 3%; in test [2] it was 3.77%; in test [3], 1.18%.
